The campaign covered roughly 63,000 compounds. About 1,100 (1.7%) were called active. The sample holds actives, similar compounds and a random draw of the others, so the mix is not that of the screen. Entries with a potency or affinity are not part of this list. A number with no mark means an inactive call. No stated cut-off is given here; in the data, active means cytotoxicity above about 50%; inactive means the rest.

The assay in a line: HPDE-C7 pancreatic duct cell viability loss – fluorescence, HTS (AID 430).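 Further: cells exposed to compound for 48 hours before viability readout; 0% = vehicle and 100% = reference cytotoxic drug.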 Particulars: HPDE-C7 pancreatic duct cells viability, at 10 µM, stronger effect = higher value.
Turning to `Cc1ccc(CC2SC(=O)NC2=O)cc1Cl` (stereo not drawn), the cytotoxicity was -2.2%.

As for `CCOc1ccc(N2C(=O)CC(SC(=NC)Nc3cccc(F)c3)C2=O)cc1` (stereo not drawn), the cytotoxicity is -18.7%.

Regarding `C=CCOc1nc2c(c(=O)n(Cc3ccc(Cl)cc3)c(=O)n2C)n1C`, the cytotoxicity was 6.6%. In the case of `COc1ccc(-n2c(Cc3cccn3C)nnc2SCC(=O)Nc2nccs2)cc1`, the cytotoxicity is 5.7%. `COc1ccc(C2C3=C(Nc4ncnn42)c2ccccc2CCC3)cc1` (stereo not drawn): the cytotoxicity is -20.3%.

As to `Fc1ccc(-c2cc3nc(-c4ccccc4)cc(N4CCN(CCN5CCOCC5)CC4)n3n2)cc1`, the cytotoxicity was 53% (active). For `Cc1ccccc1Cc1c(C)nc2c(C(=O)N3CCN(Cc4ccc5c(c4)OCO5)CC3)cnn2c1C` the value was -6.7%; for `CCOC(=O)N1CCC2(CC1)C(C(=O)C13CC4CC(CC(C4)C1)C3)C2(C#N)C#N` (stereo not drawn), -15.7%; for `O=C(CN1CCC(NC(=O)c2ccc(F)cc2)CC1)NCc1ccccc1F`, -5.6%. As for `CN1CCN(c2ncnc3c2[nH]c2ccc(F)cc23)CC1`, the cytotoxicity was 6.4%.

For the molecule `CSc1nc2ccc(NS(=O)(=O)c3ccc(Cl)s3)cc2s1`, the cytotoxicity is 55.3% (active).

Regarding `CCCn1c(=O)c(C(=O)Nc2ccncc2)c(O)c2ccccc21`, the cytotoxicity was 31.4%.

Regarding `Cc1cccc(C)c1-n1nnnc1S(=O)(=O)Cc1ccccc1Cl`, the cytotoxicity was 1%. Turning to `O=C(Nc1ccc2oc(-c3ccccc3F)nc2c1)c1ccc2c(c1)OCCO2`, the cytotoxicity was 46.2%. For `CCN1C(=O)CC(N2CCC(C(=O)OC)CC2)C1=O` (stereo not drawn) the value was -6.2%. For `O=C(c1cc(S(=O)(=O)N2CCCCC2)c(Cl)cc1N1CCOCC1)N1CCOCC1` the value was -5.8%; for `Cc1[nH]nc2c1C1(CCN(Cc3ccccc3)CC1)C(C#N)=C(N)O2`, -9.5%.

Turning to `COc1ccc(OC)c(C2C=C(c3ccc(C)c(C)c3)Nc3nnnn32)c1` (stereo not drawn), the cytotoxicity was 10.4%. For `Cc1ccc(S(=O)(=O)C2(C(=O)N3CCCCCC3)CC2)cc1` the value was 6%; for `O=C(CCNC(=O)Cn1ccc2ccccc2c1=O)NCCCN1CCN(c2ccccc2F)CC1`, -10.7%. Regarding `CCCCOc1ccccc1NC(=O)Cn1c(-c2nonc2N)nc2ccccc21`, the cytotoxicity is 55.1% (active).

Regarding `CCc1ccccc1NC(=O)C(CC)Sc1nc2cc3c(cc2c(=O)n1Cc1ccco1)OCO3` (stereo not drawn), the cytotoxicity is 2.1%. For `c1ccc(-c2ccc(-c3ccccn3)nn2)nc1` the value was 0.9%; for `CCCS(=O)(=O)N1CCC(C(=O)NCc2ccccc2Cl)CC1`, -9.6%; for `Cn1cccc1CNC(=O)Nc1ccc(Cl)cc1`, -23.2%. Regarding `Cc1csc(NC(=O)c2c(O)c3cccc4c3n(c2=O)CCC4)n1`, the cytotoxicity was -11.1%. Regarding `Cc1ccc2nc3ccc(N4CCN(C)CC4)nn3c(=O)c2c1`, the cytotoxicity was -2.8%. For `COCCn1c(SCC(=O)Nc2nnc(C)s2)nnc1-c1cc2ccccc2cc1O` the value was 7.4%.

Regarding `COC(=O)c1ccc(Nc2cc(C)nc3nc(C)nn23)cc1`, the cytotoxicity was 5.7%. As for `Cc1cc(-c2ccccc2)c(C#N)c(N)n1`, the cytotoxicity was -14.3%. For `Cc1nc(NC(=O)c2cc3c(s2)CCCCC3)sc1C(=O)N(C)C` the value was -7%; for `Cc1cc(O)ccc1Nc1nc(-c2sc(N)nc2C)cs1`, 1.6%. As to `CCNc1nc(CC)nc2c1oc1ccccc12`, the cytotoxicity was -12.6%. For `N#Cc1ccc(-c2ccco2)nc1SCC(=O)c1ccc(Cl)cc1` the value was 21.1%. On to `CCN1CCN(C(=O)c2nn(-c3ccc(OC)cc3)c(=O)c3c2c2ccccc2n3C)CC1`, for which the cytotoxicity is -10.7%. For `Cc1cc(C)c2ccc(N)nc2c1O` the value was 111% (active); for `Cc1ccccc1NC(=O)c1nc[nH]c1C(=O)NCc1ccccc1`, -22.2%. Take `CC1=C(C(=O)OC2CCCCCC2)C(c2ccc(C)o2)C2=C(CCCC2=O)N1` (stereo not drawn): the cytotoxicity is -13.9%. For `c1cncc(-c2nn3cnnc3s2)c1` the value was 3.2%; for `O=C(CSc1nnc(-c2cccs2)o1)N1CCOCC1`, -10.3%. For `COc1cccc(Oc2cnc(N)nc2-c2ccc(OC)cc2O)c1` the value was 52% (active). For `Cc1cc2c(cc(C(=O)OCC(=O)NCc3cccs3)n2C(C)C)o1`, the cytotoxicity is 57.6% (active). For `Cc1ccc2oc(-c3ccc(NC(=O)c4ccc5c(c4)OCO5)cc3)nc2c1` the value was 71.1% (active); for `CCc1[nH]nc2c1C(c1cccc(OC(=O)N3CCOCC3)c1)C(C#N)=C(N)O2` (stereo not drawn), -34.3%; for `Cn1c(=O)[nH]c(=O)c2c1nc(CN1CCN(c3cccc(Cl)c3)CC1)n2Cc1ccccc1Cl`, -3.5%. As to `O=C(NC1CCCCC1)N1CCCCCC1`, the cytotoxicity is -4%.

Turning to `COc1ccc(NC(=O)C2CC(=O)NC(Nc3cccc(C)c3)=N2)cc1` (stereo not drawn), the cytotoxicity was 5.9%. For `COc1cc(C2Nc3cccc4cccc(c34)N2)cc(OC)c1OC(C)=O` the value was 72.1% (active). For `Cc1ccc(-n2c3c(cc(C(=O)Nc4cccc(C)n4)c2=O)C(=O)CCC3)cc1` the value was -27.7%. For `COc1cc2c(C#N)c(N3CCOCC3)nc(N)c2c(N)n1` the value was 37.5%. On to `COc1cccc(-c2nc(NC(C)C)c3ccccc3n2)c1O`, for which the cytotoxicity is 23.8%. In the case of `CCOC(=O)c1[nH]c(C)c(C(=O)Nc2ccc(F)cc2)c1C`, the cytotoxicity is -4.5%.

With `O=C1CC(c2ccc(F)cc2)Cc2nc(N3CCN(c4ccccc4)CC3)ncc21` (stereo not drawn), the cytotoxicity was 4.6%. Regarding `COc1ccc(NC(=O)CSc2nc3c(c(=O)n2-c2ccc(F)cc2)SCC3)cc1`, the cytotoxicity is 14.2%.

As to `COc1ccc(NC(=O)c2ccc(COc3ccccc3Br)o2)cc1OC`, the cytotoxicity was 36.6%. Turning to `COc1ccc(-n2ncc3c(N4CCN(c5cc(C)ccc5C)CC4)ncnc32)cc1`, the cytotoxicity is 1.5%.

`Cc1ccc(S(=O)(=O)NCc2ccncc2)cc1`: the cytotoxicity is 3.6%.

Regarding `O=C(NC(O)C(=O)c1cccs1)c1cccnc1` (stereo not drawn), the cytotoxicity was -20.3%.

As to `COc1cc(/C=N/n2nnnc2N)ccc1O`, the cytotoxicity is 3.8%. For `Cc1cc(C)n(-c2nnc(C)n2/N=C/c2ccccc2OCc2ccccc2Cl)n1` the value was 34.5%; for `Cc1cc(C(=O)CN2C(=O)c3ccccc3C2=O)c(C)n1C1CC1`, 6.6%; for `CCSC1=C(C#N)C(c2ccccc2OC)CC(=O)N1` (stereo not drawn), -4.8%. As to `CCCCCSc1nc2c(cnn2-c2ccccc2)c(=O)[nH]1`, the cytotoxicity is 57.7% (active). With `CCCCn1c(NC(=O)CC)c(C#N)c2nc3ccccc3nc21`, the cytotoxicity was 10%. Consider `C=CCn1c(N)cc(=O)nc1SCC(=O)Nc1ccccc1`, for which the cytotoxicity was -16%. For `CCOc1ccc2nc(NC(=O)CN3CCC(n4nnc5cc(F)ccc54)CC3)sc2c1` the value was 55.7% (active); for `COc1cccc(C(=O)N2CCN(c3ncccn3)CC2)c1`, 1.5%. For `Cc1ccc(S(=O)(=O)CCc2nnc(NC(=O)c3cnccn3)s2)cc1` the value was -8.2%.

These data come from PubChem BioAssay AID430 (Sanford-Burnham Center for Chemical Genomics, 2006).
